Data on 2 sequences can be found in PMC7862700, “An all-to-all approach to the identification of sequence-specific readers for epigenetic DNA modifications on cytosine”.

What all share (assay): DAPPL (digital affinity profiling via proximity ligation, sequencing); 10 mM Tris-HCl pH 7.5, 50 mM NaCl, 1 mM DTT, 4% glycerol, room temperature, 30 min; GST-TFs on glutathione beads, 16-mer random dsDNA library, 0.1% formaldehyde crosslink after washing; high values mean tight binding
Holding throughout (settings): protein: recombinant; tags: N-terminal GST; dsDNA, one strand shown

In one test the target is T1, GABPA (Homo sapiens, UniProt Q06546 1-454).
T1 sequence: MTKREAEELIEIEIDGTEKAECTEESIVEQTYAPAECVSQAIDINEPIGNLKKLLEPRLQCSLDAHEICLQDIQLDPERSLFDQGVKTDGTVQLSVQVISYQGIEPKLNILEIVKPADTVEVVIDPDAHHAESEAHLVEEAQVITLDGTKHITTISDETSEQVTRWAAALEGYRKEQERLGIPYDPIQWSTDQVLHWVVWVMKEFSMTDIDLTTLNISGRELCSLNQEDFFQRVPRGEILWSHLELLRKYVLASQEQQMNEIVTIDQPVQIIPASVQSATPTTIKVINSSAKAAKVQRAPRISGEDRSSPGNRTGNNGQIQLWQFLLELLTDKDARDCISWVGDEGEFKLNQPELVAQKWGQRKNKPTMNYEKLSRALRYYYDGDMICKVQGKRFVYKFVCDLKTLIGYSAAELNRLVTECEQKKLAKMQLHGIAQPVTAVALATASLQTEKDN
The procedure, abridged:
(§1)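 Pools were built from human transcription factors expressed in yeast as GST fusions, captured on glutathione beads and DNA-barcoded, along with a tag-only sample. Incubation with 200 nmole of a 16-mer random double-stranded DNA library lasted 30 min at room temperature in Tris/NaCl/DTT/glycerol buffer, and was followed by washing, 0.1% formaldehyde crosslinking, proximity ligation, PCR amplification and Illumina NextSeq500 sequencing. Binding signal is the quotient of each hexamer's read frequency for a factor and its frequency for the tag-only sample.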

For a further test, the target named is T2, ERG (Homo sapiens, UniProt P11308 1-479).
T2 sequence: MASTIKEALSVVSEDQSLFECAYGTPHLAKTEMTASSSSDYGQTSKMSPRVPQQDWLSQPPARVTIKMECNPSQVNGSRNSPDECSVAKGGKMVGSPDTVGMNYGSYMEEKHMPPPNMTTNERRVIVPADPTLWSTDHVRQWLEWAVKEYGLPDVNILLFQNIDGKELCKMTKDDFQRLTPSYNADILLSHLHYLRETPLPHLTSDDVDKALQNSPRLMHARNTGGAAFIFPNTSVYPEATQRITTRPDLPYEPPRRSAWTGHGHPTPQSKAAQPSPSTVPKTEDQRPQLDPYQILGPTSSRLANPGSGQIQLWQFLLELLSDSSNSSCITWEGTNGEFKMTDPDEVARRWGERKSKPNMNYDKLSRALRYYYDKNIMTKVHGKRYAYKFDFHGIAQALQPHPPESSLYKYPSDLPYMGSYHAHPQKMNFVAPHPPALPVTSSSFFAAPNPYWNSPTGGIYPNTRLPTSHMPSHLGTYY
The procedure, abridged: as §1

For the next test, the target named is ELF1 (Homo sapiens, UniProt P32519 1-619). Put shortly:
as §1

Another test concerns the target T3, EHF (Homo sapiens, UniProt Q9NZC4 1-300).
T3 sequence: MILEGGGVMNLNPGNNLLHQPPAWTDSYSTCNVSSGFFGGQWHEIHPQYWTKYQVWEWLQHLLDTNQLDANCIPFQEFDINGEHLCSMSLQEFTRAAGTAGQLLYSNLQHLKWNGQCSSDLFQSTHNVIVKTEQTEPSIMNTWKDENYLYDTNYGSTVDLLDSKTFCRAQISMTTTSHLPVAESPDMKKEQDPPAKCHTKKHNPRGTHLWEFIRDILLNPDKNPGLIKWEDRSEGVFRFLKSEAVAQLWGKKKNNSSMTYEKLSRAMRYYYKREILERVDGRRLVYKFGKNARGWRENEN
Put shortly: as §1

The target of another test is SPI1 (Homo sapiens, UniProt P17947 1-270). Put shortly:
as §1

Another test addresses SPIB (Homo sapiens, UniProt Q01892 1-262). Put shortly:
as §1

For another test, the target named is ETV5 (Homo sapiens, UniProt P41161 1-510). Put shortly: as §1
Chain of ETV5 (P41161 whole entry): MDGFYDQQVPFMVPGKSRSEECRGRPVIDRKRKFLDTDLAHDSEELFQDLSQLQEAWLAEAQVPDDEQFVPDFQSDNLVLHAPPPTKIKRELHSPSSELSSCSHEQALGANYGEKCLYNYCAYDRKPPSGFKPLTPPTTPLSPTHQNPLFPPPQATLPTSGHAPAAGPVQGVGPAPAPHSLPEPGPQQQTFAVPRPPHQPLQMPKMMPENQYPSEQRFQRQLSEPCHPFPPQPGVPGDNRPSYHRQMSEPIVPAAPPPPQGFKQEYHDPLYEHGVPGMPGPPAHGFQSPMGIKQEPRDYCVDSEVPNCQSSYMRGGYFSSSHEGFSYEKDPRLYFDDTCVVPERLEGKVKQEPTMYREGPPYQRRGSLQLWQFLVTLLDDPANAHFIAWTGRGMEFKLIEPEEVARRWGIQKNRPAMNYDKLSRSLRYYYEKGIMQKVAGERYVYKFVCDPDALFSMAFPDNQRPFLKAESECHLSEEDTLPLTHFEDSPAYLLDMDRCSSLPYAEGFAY
The target in the next test is ELF4 (Homo sapiens, UniProt Q99607 1-663). The procedure, abridged:
as §1

Another test deals with T4, ETV2 (Homo sapiens, UniProt O00321 1-342).
T4 sequence: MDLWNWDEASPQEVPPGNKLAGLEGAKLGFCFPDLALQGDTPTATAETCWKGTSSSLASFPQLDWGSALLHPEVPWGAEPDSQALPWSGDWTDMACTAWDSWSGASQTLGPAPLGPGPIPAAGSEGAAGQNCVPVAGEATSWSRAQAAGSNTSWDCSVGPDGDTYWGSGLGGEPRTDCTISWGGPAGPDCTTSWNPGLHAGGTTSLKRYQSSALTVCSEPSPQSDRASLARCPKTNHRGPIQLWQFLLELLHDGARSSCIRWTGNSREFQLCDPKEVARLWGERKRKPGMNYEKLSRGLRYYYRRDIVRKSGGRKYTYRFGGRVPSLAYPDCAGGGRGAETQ
The procedure, abridged: as §1

The next test deals with ETV1 (Homo sapiens, UniProt P50549 1-477). Put shortly: as §1
Chain of ETV1 (P50549 whole entry): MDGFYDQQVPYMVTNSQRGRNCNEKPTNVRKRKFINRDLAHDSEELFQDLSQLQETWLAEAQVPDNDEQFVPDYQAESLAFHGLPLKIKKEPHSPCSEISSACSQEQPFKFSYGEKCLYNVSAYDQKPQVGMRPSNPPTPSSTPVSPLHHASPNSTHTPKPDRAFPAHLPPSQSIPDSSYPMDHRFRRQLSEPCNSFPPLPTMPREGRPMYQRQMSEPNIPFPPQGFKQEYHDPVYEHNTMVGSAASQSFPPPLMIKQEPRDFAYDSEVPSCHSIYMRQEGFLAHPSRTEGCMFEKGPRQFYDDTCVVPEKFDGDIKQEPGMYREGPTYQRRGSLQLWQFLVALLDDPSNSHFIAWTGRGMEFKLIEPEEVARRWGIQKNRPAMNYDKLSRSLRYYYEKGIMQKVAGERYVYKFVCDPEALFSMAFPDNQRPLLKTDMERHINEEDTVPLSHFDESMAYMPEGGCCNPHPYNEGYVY
The target of the next test is T5, ETV3L (Homo sapiens, UniProt Q6ZN32 1-361).
T5 sequence: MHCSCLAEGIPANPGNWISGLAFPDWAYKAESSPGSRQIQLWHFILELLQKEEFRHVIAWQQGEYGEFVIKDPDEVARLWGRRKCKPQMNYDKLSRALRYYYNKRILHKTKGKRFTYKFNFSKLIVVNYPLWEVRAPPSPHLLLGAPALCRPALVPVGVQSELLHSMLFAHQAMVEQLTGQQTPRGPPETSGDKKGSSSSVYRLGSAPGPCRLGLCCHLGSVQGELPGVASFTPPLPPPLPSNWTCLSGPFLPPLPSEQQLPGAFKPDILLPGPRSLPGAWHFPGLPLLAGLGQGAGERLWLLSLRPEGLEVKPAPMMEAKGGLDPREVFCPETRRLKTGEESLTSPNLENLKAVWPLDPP
The procedure, abridged: as §1

In a further test the target is T6, ETS2 (Homo sapiens, UniProt P15036 1-469).
T6 sequence: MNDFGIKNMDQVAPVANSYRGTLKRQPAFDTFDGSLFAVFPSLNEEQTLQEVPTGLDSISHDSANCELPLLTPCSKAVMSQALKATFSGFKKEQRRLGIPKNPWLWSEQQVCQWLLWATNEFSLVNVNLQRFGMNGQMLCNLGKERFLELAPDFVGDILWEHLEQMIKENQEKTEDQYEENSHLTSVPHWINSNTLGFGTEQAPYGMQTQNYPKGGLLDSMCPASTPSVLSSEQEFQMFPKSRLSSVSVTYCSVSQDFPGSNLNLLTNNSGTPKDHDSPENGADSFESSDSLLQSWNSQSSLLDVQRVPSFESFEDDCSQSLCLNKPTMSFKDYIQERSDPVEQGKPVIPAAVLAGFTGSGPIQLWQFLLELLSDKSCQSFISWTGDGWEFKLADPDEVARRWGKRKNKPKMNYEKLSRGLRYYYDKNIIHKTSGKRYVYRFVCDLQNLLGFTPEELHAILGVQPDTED
Put shortly:
as §1

The target of a further test is T7, ETV7 (Homo sapiens, UniProt Q9Y603 1-341).
T7 sequence: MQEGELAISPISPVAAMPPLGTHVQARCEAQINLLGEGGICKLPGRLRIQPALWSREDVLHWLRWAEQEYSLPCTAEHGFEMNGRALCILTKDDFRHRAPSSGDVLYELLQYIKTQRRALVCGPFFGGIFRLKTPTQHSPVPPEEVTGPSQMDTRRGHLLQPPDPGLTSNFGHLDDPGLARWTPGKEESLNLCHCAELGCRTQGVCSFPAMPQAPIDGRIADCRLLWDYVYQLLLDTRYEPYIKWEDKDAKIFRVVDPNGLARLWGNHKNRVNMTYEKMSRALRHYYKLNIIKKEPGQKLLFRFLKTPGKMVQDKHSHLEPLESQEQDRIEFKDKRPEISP
Put shortly: as §1

The target of the next test is T8, ELK1 (Homo sapiens, UniProt P19419 1-428).
T8 sequence: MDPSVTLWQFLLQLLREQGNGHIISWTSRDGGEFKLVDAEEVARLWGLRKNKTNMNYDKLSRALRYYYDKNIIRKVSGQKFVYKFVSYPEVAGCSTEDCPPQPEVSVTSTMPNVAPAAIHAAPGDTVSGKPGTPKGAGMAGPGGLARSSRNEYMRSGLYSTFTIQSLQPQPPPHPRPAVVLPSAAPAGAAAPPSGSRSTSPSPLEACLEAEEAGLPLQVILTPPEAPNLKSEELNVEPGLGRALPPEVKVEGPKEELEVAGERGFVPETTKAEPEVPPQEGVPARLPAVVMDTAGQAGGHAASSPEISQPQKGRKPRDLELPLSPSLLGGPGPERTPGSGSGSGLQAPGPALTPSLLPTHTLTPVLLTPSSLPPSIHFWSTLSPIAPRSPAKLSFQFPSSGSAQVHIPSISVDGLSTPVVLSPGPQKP
The procedure, abridged:
as §1

The target of a further test is T9, FEV (Homo sapiens, UniProt Q99581 1-238).
T9 sequence: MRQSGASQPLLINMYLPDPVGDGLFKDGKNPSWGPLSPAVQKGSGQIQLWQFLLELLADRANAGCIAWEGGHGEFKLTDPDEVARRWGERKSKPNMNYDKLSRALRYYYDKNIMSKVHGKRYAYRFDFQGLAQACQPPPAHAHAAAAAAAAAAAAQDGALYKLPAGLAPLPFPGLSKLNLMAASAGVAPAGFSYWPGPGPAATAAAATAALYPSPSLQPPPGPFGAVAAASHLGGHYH
The procedure, abridged:
as §1

A further test deals with ETV6 (Homo sapiens, UniProt P41212 1-452). Put shortly:
as §1

Chain of SPIB (Q01892 whole entry): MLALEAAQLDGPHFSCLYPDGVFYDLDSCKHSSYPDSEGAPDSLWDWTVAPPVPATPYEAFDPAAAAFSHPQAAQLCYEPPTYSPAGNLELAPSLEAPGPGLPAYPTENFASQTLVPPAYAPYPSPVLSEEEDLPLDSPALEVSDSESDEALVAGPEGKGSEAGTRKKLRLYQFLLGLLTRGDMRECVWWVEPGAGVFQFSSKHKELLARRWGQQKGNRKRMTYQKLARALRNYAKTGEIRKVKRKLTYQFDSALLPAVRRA
Chain of ETV6 (P41212 whole entry): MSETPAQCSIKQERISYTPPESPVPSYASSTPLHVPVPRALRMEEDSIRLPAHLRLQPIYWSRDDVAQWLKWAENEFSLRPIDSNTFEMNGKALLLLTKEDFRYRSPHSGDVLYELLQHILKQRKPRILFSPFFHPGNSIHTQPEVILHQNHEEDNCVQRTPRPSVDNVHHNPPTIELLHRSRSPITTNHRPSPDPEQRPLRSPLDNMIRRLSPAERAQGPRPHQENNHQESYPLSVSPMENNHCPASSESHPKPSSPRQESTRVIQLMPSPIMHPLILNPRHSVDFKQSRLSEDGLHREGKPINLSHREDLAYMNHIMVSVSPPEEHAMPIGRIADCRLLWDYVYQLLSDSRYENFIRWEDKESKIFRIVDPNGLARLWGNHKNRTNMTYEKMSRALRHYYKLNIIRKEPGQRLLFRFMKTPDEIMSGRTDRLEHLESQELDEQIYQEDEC
Chain of ELF1 (P32519 whole entry): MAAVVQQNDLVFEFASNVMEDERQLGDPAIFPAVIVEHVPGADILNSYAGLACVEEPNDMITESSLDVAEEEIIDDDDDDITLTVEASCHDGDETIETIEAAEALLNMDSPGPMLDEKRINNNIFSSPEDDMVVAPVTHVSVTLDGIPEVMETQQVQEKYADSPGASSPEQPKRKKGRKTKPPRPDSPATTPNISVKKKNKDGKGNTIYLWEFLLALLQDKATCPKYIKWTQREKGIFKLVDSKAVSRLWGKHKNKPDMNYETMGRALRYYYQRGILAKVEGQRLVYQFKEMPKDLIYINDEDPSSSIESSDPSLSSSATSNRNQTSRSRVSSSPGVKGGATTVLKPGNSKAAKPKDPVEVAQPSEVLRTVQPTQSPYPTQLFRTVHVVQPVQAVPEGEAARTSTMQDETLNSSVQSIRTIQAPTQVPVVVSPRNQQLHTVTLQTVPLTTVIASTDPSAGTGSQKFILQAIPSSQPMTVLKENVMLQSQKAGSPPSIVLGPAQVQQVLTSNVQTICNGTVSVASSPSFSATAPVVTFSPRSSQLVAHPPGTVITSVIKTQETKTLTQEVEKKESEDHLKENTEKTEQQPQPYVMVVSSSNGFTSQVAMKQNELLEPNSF
Chain of ELF4 (Q99607 whole entry): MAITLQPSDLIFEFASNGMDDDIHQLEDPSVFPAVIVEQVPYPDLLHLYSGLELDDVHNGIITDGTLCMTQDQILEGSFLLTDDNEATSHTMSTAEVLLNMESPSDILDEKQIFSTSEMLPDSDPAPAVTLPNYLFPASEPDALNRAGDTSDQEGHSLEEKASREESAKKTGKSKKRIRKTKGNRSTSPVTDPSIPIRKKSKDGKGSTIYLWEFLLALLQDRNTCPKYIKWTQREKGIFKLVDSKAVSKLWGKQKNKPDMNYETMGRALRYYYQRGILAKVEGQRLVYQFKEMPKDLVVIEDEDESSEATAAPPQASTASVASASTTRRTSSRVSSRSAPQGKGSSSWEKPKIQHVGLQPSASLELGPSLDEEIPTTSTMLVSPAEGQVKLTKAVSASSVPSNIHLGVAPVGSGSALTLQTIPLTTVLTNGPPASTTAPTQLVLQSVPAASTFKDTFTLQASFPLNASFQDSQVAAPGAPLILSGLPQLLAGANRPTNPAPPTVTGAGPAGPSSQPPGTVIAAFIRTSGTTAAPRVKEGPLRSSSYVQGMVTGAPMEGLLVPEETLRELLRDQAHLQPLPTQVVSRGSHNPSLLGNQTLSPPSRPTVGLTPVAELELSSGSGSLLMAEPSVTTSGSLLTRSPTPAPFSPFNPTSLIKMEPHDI

Take AGAAAA: the binding signal in the test with GABPA was 1.03 fold enrichment (6-mer frequency, TF over GST control); with ERG, 1.02 fold enrichment (6-mer frequency, TF over GST control); with ELF1, 1.02 fold enrichment (6-mer frequency, TF over GST control); with EHF, 1.02 fold enrichment (6-mer frequency, TF over GST control); with SPI1, 1.11 fold enrichment (6-mer frequency, TF over GST control); with SPIB it was 1.08 fold enrichment (6-mer frequency, TF over GST control). For the same sequence, the binding signal in the test with ETV5 is 1.02 fold enrichment (6-mer frequency, TF over GST control); in the test with ELF4, 1.04 fold enrichment (6-mer frequency, TF over GST control); with ETV2 it was 1.1 fold enrichment (6-mer frequency, TF over GST control); with ETV1 it was 1.05 fold enrichment (6-mer frequency, TF over GST control); in the test with ETV3L it was 1 fold enrichment (6-mer frequency, TF over GST control); in the test with ETS2 it was 1.09 fold enrichment (6-mer frequency, TF over GST control). For the same sequence, in the test with ETV7, the binding signal is 1.04 fold enrichment (6-mer frequency, TF over GST control).
As to TGGCGA, the binding signal with ELK1 was 1.02 fold enrichment (6-mer frequency, TF over GST control); with GABPA, 1.01 fold enrichment (6-mer frequency, TF over GST control); with ERG, 1.02 fold enrichment (6-mer frequency, TF over GST control); with EHF it was 1.01 fold enrichment (6-mer frequency, TF over GST control); with SPI1, 1.03 fold enrichment (6-mer frequency, TF over GST control); in the test with FEV, 1.02 fold enrichment (6-mer frequency, TF over GST control). Moreover, the binding signal in the test with ETV5 is 1.01 fold enrichment (6-mer frequency, TF over GST control); with ETS2, 1.06 fold enrichment (6-mer frequency, TF over GST control); in the test with ETV7 it was 1.07 fold enrichment (6-mer frequency, TF over GST control); in the test with ETV6, 1.03 fold enrichment (6-mer frequency, TF over GST control).
